# From PubChem BioAssay
# Calls of active or inactive are those of the source. Rule as the data show it: active = inhibition above about 28%; inactive = the rest.
# Test: StAR promoter reporter inhibitors, counter-screen for LRH-1 inverse agonist project, cell-based, luminescence, high throughput (AID 651611)
# Settings: StAR promoter luciferase reporter counterscreen, at 3.6 µM, active compounds read high
row,Structure (SMILES),inhibition
1,COc1ccc(N=C2NN=C(c3c(C)[nH]c4ccccc34)CS2)cc1,-7.38% (inactive)
2,CC(C)Oc1cccc(-c2cc(C(=O)NN3CCOCC3)c3ccccc3n2)c1,17.5% (inactive)
3,Cc1nn(CC(=O)NCCC2=CCCCC2)c(C)c1[N+](=O)[O-],17.5% (inactive)
4,O=C(COc1cc2oc(=O)cc(-c3ccccc3)c2cc1Cl)NCCN1CCOCC1,10.4% (inactive)
5,Cc1cc2oc(=O)cc(-c3ccccc3)c2c(C)c1-c1ccc(CO)cc1,10.8% (inactive)
6,CCOc1ccc(Cc2nnc(SCC(=O)Nc3ccc(C(C)=O)cc3)[nH]c2=O)cc1,1.5% (inactive)
7,O=C(Nc1ccc(N2CCOCC2)c(Cl)c1)c1ccc([N+](=O)[O-])o1,-80.2% (inactive)
8,Cc1cccc(CN2C(=O)CSc3ccc(C(=O)NC4CC4)cc32)c1,10.4% (inactive)
9,O=C(NCc1cccc(C(F)(F)F)c1)c1cc(-c2ccccc2)nn1CC1CC(c2cccnc2)=NO1 (stereo not given),13% (inactive)
10,CC(C)C(=O)Nc1ccc(C(=O)CN2C(=O)NC3(CCOc4ccccc43)C2=O)cc1 (stereo not given),8.93% (inactive)
11,O=NN(CCc1ccncc1)c1ccc(OCc2ccccc2)cc1,3.58% (inactive)
12,Cc1ccc(Nc2nc(-c3cccnc3)nc3ccccc23)cc1,36.1% (active)
13,COc1cccc(C(=O)N/N=C2/SCC(=O)N2CCc2ccc(OC)c(OC)c2)c1,10.8% (inactive)
14,Cc1cccc(C(=O)N[C@H](C(=O)Nc2ncc(C)s2)C(C)C)c1,35.8% (active)
15,CCn1cc(Br)c(C(=O)Nc2ccccc2C(=O)OC)n1,7.57% (inactive)
